Here are results for eight molecules from PubChem BioAssay (NCI).

This is part of a sample that, as a whole, favours compounds with a hit. Of some 79,000 tested, about 15% had one in any assay. A number with no mark means an inactive call. Active and inactive are the calls of the source. Cut-off read from the data, not from the text of the source: active = growth inhibition above about 70%; inactive = the rest.

The test is described as follows: NCI Yeast Anticancer Drug Screen. Data for the mlh1 strain (AID 171).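 Note: 0% = growth of vehicle-treated control cultures of the same strain.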 The note with it: S. cerevisiae mlh1 strain growth inhibition, active compounds read high. As for the experimental part:
Growth inhibition of yeast strains with defined genetic alterations is measured as a screen for potential anti-cancer activity. Selected strains with alterations in DNA damage repair or cell cycle control were exposed to compounds and growth inhibition was measured relative to vehicle treated controls. The strain used in this assay is mlh1

On to `O=C(Nc1ccc2c(c1)Cc1c-2ccc([N+](=O)[O-])c1F)C(F)(F)F`, for which the growth inhibition (at 1.2 µM) was 5%; the growth inhibition (at 3.7 µM) is 3%; the growth inhibition (at 11.0 µM) is 3%; the growth inhibition (at 33.0 µM) is 2%; the growth inhibition (at 100.0 µM) was 2%.
Take `O=C1c2ccccc2CCC1(Br)Br`: the growth inhibition reads like this: (at 1.2 µM) 7%; (at 3.7 µM) 13%; (at 11.0 µM) 72% (active); (at 33.0 µM) 99% (active); (at 100.0 µM) 99% (active).
Take `CN(C)CCN1C(=O)c2cccc3cc([N+](=O)[O-])cc(c23)C1=O`: the growth inhibition (at 1.2 µM) is 14%; the growth inhibition (at 3.7 µM) is 1%; the growth inhibition (at 11.0 µM) was -13%; the growth inhibition (at 33.0 µM) was 0%; the growth inhibition (at 100.0 µM) was 60%.
With `CCc1nc(N)nc(N)c1-c1ccc(NCCCCCCN)c([N+](=O)[O-])c1`, the growth inhibition runs as follows: (at 1.2 µM) -4%; (at 3.7 µM) -1%; (at 11.0 µM) 0%; (at 33.0 µM) -6%; (at 100.0 µM) -5%.
As to `O=C1C=CC(=O)N1c1ccc(N2C(=O)C=CC2=O)cc1`, the growth inhibition (at 1.2 µM) was 49%; the growth inhibition (at 3.7 µM) is 99% (active); the growth inhibition (at 11.0 µM) was 100% (active); the growth inhibition (at 33.0 µM) is 100% (active); the growth inhibition (at 100.0 µM) was 99% (active).
For `Nc1cc(S(N)(=O)=O)ccc1SSc1ccc(S(N)(=O)=O)cc1N`, the growth inhibition is, setting by setting: (at 1.2 µM) 4%; (at 3.7 µM) 4%; (at 11.0 µM) 12%; (at 33.0 µM) 28%; (at 100.0 µM) 75% (active).
As to `CN(C)c1ccc(/C=C/c2ccnc3ccccc23)cc1N`, the growth inhibition (at 1.2 µM) was -3%; the growth inhibition (at 3.7 µM) is -3%; the growth inhibition (at 11.0 µM) was -1%; the growth inhibition (at 33.0 µM) is 7%; the growth inhibition (at 100.0 µM) is 42%.
Consider `CCCCCCCCN1C(=O)c2ccccc2C1=O`, for which the growth inhibition was 0% (at 1.2 µM); 0% (at 3.7 µM); 3% (at 11.0 µM); 7% (at 33.0 µM); 14% (at 100.0 µM).
